Source: the supplement of paper PMC11634586
Where a name gives a salt, the structure may show the parent alone. Values without a mark were called inactive.

tested on: NCI-H1688; test: inhibition of cell viability relative to untreated control (fraction); higher = stronger growth inhibition, active = 0.5 or more; conditions: 30 µM; 24 h
Summary of the method: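 NCI-H1688 small cell lung cancer cells were plated in 96-well plates at 3 × 10^3 cells/well, and 24 h later they were exposed to a natural compound library (TargetMol) at 30 µM for 24 h at 37°C with 5% CO2. Viability was measured in triplicate using Cell Counting Kit-8, read as absorbance at 450 nm. Inhibition of cell viability is given as a fraction, calculated from viability normalised to untreated cells.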

| Compound | inhibition of cell viability |
| --- | --- |
| CC1(C)C(O[C@@H]2OC[C@@H](O)[C@H](O)[C@H]2O)CC[C@]23CC24CC[C@]2(C)[C@@H]([C@@]5(C)CC[C@@H](C(C)(C)O)O5)[C@H](O)C[C@@]2(C)C4C[C@@H](O[C@@H]2O[C@H](CO)[C@@H](O)[C@H](O)[C@H]2O)C13 (stereo partly drawn) [Astragaloside IV] | -0.0383 |
| CC1CCC2(O)C(C)(C)C3CCC2(C)C1C3 (stereo not drawn) [Patchouli alcohol] | 0.0152 |
| C[n+]1cccc(C(=O)[O-])c1 [Trigonelline hydrochloride] | -0.14 |
| N[C@@H](Cc1ccc(O)c(O)c1)C(=O)O [Levodopa] | 0.167 |
| Oc1cc(O)cc(/C=C/c2ccc(O)c(O)c2)c1 [Piceatannol] | 0.164 |
| COc1c(O)cc2c(c1O)[C@@H]1O[C@H](CO)[C@@H](O)[C@H](O)[C@H]1OC2=O [Bengenin] | 0.0368 |
| CC[C@@H]1C(=O)OC[C@@H]1Cc1cncn1C [Pilocarpine nitrate] | -0.128 |
| C[C@@H]1O[C@@H](Oc2c(-c3cc(O)c(O)c(O)c3)oc3cc(O)cc(O)c3c2=O)[C@H](O)[C@H](O)[C@H]1O [Myricetrin] | -0.141 |
| CC(=O)OC(C)C(C)C(=O)OCC12C3CC(C)(C)[C@H](O[C@@H]1C[C@]1(C)C3=CCC3C4(C)CCC(O[C@@H]5O[C@H](C(=O)O)[C@@H](O[C@H]6O[C@H](CO)[C@@H](O)[C@H](O)[C@H]6O)[C@H](O)[C@H]5O[C@@H]5OC[C@@H](O)[C@H](O)[C@H]5O)[C@](C)(CO)C4CCC31C)C2O (stereo partly drawn) [Sodium Aescinate] | 0.524 (active) |
| O=C(/C=C/c1ccc(O)c(O)c1)O[C@@H]1C[C@](O)(C(=O)O)C[C@@H](O)[C@H]1O [Chlorogenic Acid] | 0.162 |
| O=C[C@H](O)[C@@H](O)[C@H](O)CO (racemic) [DL-Xylose] | -0.162 |
| CC(=O)[C@H]1CC[C@H]2[C@@H]3CCC4=CC(=O)CC[C@]4(C)[C@H]3CC[C@]12C [Progesterone] | -0.156 |
| COC(=O)C1=CC[C@@]23CC[C@@H]([C@@](C)(/C=C/C=C(\C)C(=O)O)OC2=O)[C@@]3(OC(C)=O)CC1 [Pseudolaric Acid B] | 0.813 (active) |
| CC(=O)c1c(O)cc(O)cc1O [Phloracetophenone] | 0.00993 |
| C=C1C[C@]23C[C@@]1(O)CC[C@H]2[C@@]12C=C[C@H](O)[C@@](C)(C(=O)O1)[C@H]2[C@@H]3C(=O)O [Gibberellic acid] | 0.0962 |
| Cc1coc2c1C(=O)C(=O)c1c-2ccc2c1CCCC2(C)C [Tanshinone IIA] | 0.958 (active) |
| N[C@@H](Cc1cc(I)c(Oc2ccc(O)c(I)c2)c(I)c1)C(=O)O [Lyothyronine] | 0.0198 |
| COc1cc(OC)c2ccc(=O)oc2c1 [Citropten] | -0.00623 |
| COc1c(O)cc(O)c2c(=O)cc(-c3ccccc3)oc12 [Wogonin] | -0.0139 |
| O=c1cc(-c2ccccc2)oc2cc(O)cc(O)c12 [Chrysin] | 0.197 |
| C=C(NC(=O)C(=C)NC(=O)c1csc(C2=N[C@@H]3c4csc(n4)[C@H]4NC(=O)c5csc(n5)[C@H]([C@](C)(O)[C@@H](C)O)NC(=O)[C@H]5CSC(=N5)/C(=C/C)NC(=O)[C@H]([C@@H](C)O)NC(=O)c5csc(n5)[C@]3(CC2)NC(=O)[C@H](C)NC(=O)C(=C)NC(=O)[C@H](C)NC(=O)[C@H]([C@@H](C)CC)N[C@@H]2C=Cc3c([C@H](C)O)cc(nc3[C@H]2O)C(=O)O[C@@H]4C)n1)C(N)=O [Thiostrepton] | 0.943 (active) |
| O=C(OC[C@H]1O[C@@H](OC(=O)c2cc(O)c(O)c(OC(=O)c3cc(O)c(O)c(O)c3)c2)[C@H](OC(=O)c2cc(O)c(O)c(OC(=O)c3cc(O)c(O)c(O)c3)c2)[C@@H](OC(=O)c2cc(O)c(O)c(OC(=O)c3cc(O)c(O)c(O)c3)c2)[C@@H]1OC(=O)c1cc(O)c(O)c(OC(=O)c2cc(O)c(O)c(O)c2)c1)c1cc(O)c(O)c(OC(=O)c2cc(O)c(O)c(O)c2)c1 [Glycerite] | 0.821 (active) |
| CCCCCCCCCCCCCCCC(=O)O [Palmitic acid] | 0.0796 |
